The source made the active and inactive calls. The calls were made as follows: active = hit-call score of the fitted dose curve at least 0.9, where 1 is the maximum; inactive = score below 0.9.
Experiment: ATG_CMV_CIS: Attagene CIS-FACTORIAL HepG2 Assay for human CMV (Internal Marker) (AID 2282928);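 also: endpoint acts as a background internal control marker rather than a target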
Settings: HepG2 CMV promoter reporter, transcription factor profiling; actives raise or lower the signal
In short: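 Reporter transcripts from transfected HepG2 cells are isolated after 24 h of chemical dosing, reverse-transcribed and amplified. Fragments labeled with 6-FAM are cut with HpaI and quantified by capillary electrophoresis; DMSO defines baseline.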
In the case of `CCCSP(=S)(OCC)Oc1ccc(SC)cc1` (stereo not drawn), the outcome is reported as “inactive”.
For `COCC(=O)N(c1c(C)cccc1C)[C@H](C)C(=O)OC`, the outcome was “inactive”.
With `Cc1cc(C)cc(C)c1` the outcome was “inactive”.
With `CCOP(=S)(OCC)SCSc1cc(Cl)ccc1Cl` the outcome was “inactive”.
For `C=CC(=O)[O][Sn]([CH2]CCC)([CH2]CCC)[CH2]CCC`, the outcome was “inactive”.
In the case of `N#CS`, the outcome is reported as “inactive”.
For `Cc1cccc(OP(=O)(Oc2cccc(C)c2)Oc2cccc(C)c2)c1`, the outcome was “inactive”.
For `C1CN2CCN1CC2`, the outcome was “inactive”.
For `COc1ccc([N+](=O)[O-])cc1O`, the outcome was “inactive”.
In the case of `CCC[N+](CCC)(CCC)CCC`, the outcome is reported as “inactive”.
For `O=c1nc(O)n(Cl)c(=O)n1Cl`, the outcome was “inactive”.
For `O=NN1CCOCC1`, the outcome was “inactive”.
With `O=C(O)CC(O)(CC(=O)O)C(=O)O` the outcome was “inactive”.
With `CCOP(=S)(OCC)SCS(=O)(=O)C(C)(C)C` the outcome was “inactive”.
With `CC(c1ccc(O)cc1)c1ccc(O)cc1` the outcome was “inactive”.
For `COc1nn(C(=O)NS(=O)(=O)c2ccccc2OC(F)(F)F)c(=O)n1C`, the outcome was “inactive”.
With `CC(C)[N+](=O)[O-]` the outcome was “inactive”.
In the case of `CC1(C)[C@H](C(=O)O[C@H](C#N)c2cccc(Oc3ccccc3)c2)[C@@H]1/C=C(\Cl)C(F)(F)F`, the outcome is reported as “inactive”.
For `C=C(C)[C@@H]1CC=C(C=O)CC1`, the outcome was “inactive”.
In the case of `CC1CC(=O)O1` (stereo not drawn), the outcome is reported as “inactive”.
In the case of `Brc1ccc(Br)cc1`, the outcome is reported as “inactive”.
For `CC(C)O.CC(C)O.OCCN(CCO)CCO.OCCN(CCO)CCO.[Ti]`, the outcome was “inactive”.
For `CCCCCCCCCCCCCl`, the outcome was “inactive”.
For `CCOc1cc(C=O)ccc1O`, the outcome was “inactive”.
For `O=S(=O)(C(Cl)(Cl)Cl)C(Cl)(Cl)Cl`, the outcome was “inactive”.
For `CC(C)(C)c1ccccc1O`, the outcome was “inactive”.
With `O=C(N[C@H]1CN2CCC1CC2)c1ccc2c(c1)OCCO2` the outcome was “inactive”.
In the case of `O=C(Cc1ccccc1)OCCc1ccccc1`, the outcome is reported as “inactive”.
In the case of `OCCN(CCO)CCO`, the outcome is reported as “inactive”.
With `OC[C@@H](O)[C@H]1O[C@@H]2O[C@H](C(Cl)(Cl)Cl)O[C@@H]2[C@H]1O` the outcome was “inactive”.
In the case of `Oc1c(Cl)cc(Cl)cc1Cl`, the outcome is reported as “inactive”.
In the case of `C[N+](C)(C)Cc1ccccc1`, the outcome is reported as “inactive”.
In the case of `OC(Cc1ccccc1Cl)(Cn1[nH]cnc1=S)C1(Cl)CC1` (stereo not drawn), the outcome is reported as “inactive”.
In the case of `CCCCS(=O)(=O)Cl`, the outcome is reported as “inactive”.
For `CC1(C)[C@H](/C=C2\CCSC2=O)[C@@H]1C(=O)OCc1coc(Cc2ccccc2)c1`, the outcome was “inactive”.
With `C=CC(F)(C(F)(F)F)C(F)(F)C(F)(F)F` (stereo not drawn) the outcome was “inactive”.
With `O=C(CBr)c1ccc(O)cc1` the outcome was “inactive”.
With `C#CCOC(=O)/C=C(C)/C=C/CC(C)CCCC(C)C` (stereo not drawn) the AC50 was 36.9 µM (active).
In the case of `CC(C)(C1CCC(O)CC1)C1CCC(O)CC1` (stereo not drawn), the outcome is reported as “inactive”.

Experiment: ATG_DR4_LXR_CIS: Attagene CIS-FACTORIAL HepG2 Assay for human Liver X Receptor (LXR), DR4 submotif (AID 2282929)
Settings: HepG2 Attagene DR4 cis-reporter, mRNA transcription; actives raise or lower the signal
In short: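 HepG2, transient MRTU transfection, cis-element (DR4) promoter; 24 h compound exposure; total RNA → oligo(dT) RT → PCR → 6-FAM primer extension → HpaI cut → CE. Gain/loss vs DMSO, bidirectional fit.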
In the case of `CCCSP(=S)(OCC)Oc1ccc(SC)cc1` (stereo not drawn), the outcome is reported as “inactive”.
In the case of `COCC(=O)N(c1c(C)cccc1C)[C@H](C)C(=O)OC`, the outcome is reported as “inactive”.
In the case of `Cc1cc(C)cc(C)c1`, the outcome is reported as “inactive”.
For `CCOP(=S)(OCC)SCSc1cc(Cl)ccc1Cl`, the outcome was “inactive”.
In the case of `C=CC(=O)[O][Sn]([CH2]CCC)([CH2]CCC)[CH2]CCC`, the AC50 is reported as 0.607 µM (active).
In the case of `N#CS`, the outcome is reported as “inactive”.
In the case of `Cc1cccc(OP(=O)(Oc2cccc(C)c2)Oc2cccc(C)c2)c1`, the outcome is reported as “inactive”.
With `C1CN2CCN1CC2` the outcome was “inactive”.
With `COc1ccc([N+](=O)[O-])cc1O` the outcome was “inactive”.
For `CCC[N+](CCC)(CCC)CCC`, the outcome was “inactive”.
With `O=c1nc(O)n(Cl)c(=O)n1Cl` the outcome was “inactive”.
For `O=NN1CCOCC1`, the outcome was “inactive”.
For `O=C(O)CC(O)(CC(=O)O)C(=O)O`, the outcome was “inactive”.
In the case of `CCOP(=S)(OCC)SCS(=O)(=O)C(C)(C)C`, the AC50 is reported as 29.2 µM (active).
In the case of `CC(c1ccc(O)cc1)c1ccc(O)cc1`, the outcome is reported as “inactive”.
With `COc1nn(C(=O)NS(=O)(=O)c2ccccc2OC(F)(F)F)c(=O)n1C` the outcome was “inactive”.
For `CC(C)[N+](=O)[O-]`, the outcome was “inactive”.
For `CC1(C)[C@H](C(=O)O[C@H](C#N)c2cccc(Oc3ccccc3)c2)[C@@H]1/C=C(\Cl)C(F)(F)F`, the outcome was “inactive”.
In the case of `C=C(C)[C@@H]1CC=C(C=O)CC1`, the outcome is reported as “inactive”.
For `CC1CC(=O)O1` (stereo not drawn), the outcome was “inactive”.
In the case of `Brc1ccc(Br)cc1`, the outcome is reported as “inactive”.
For `CC(C)O.CC(C)O.OCCN(CCO)CCO.OCCN(CCO)CCO.[Ti]`, the outcome was “inactive”.
With `CCCCCCCCCCCCCl` the outcome was “inactive”.
With `CCOc1cc(C=O)ccc1O` the outcome was “inactive”.
In the case of `O=S(=O)(C(Cl)(Cl)Cl)C(Cl)(Cl)Cl`, the outcome is reported as “inactive”.
For `CC(C)(C)c1ccccc1O`, the AC50 was 100 µM (active).
In the case of `O=C(N[C@H]1CN2CCC1CC2)c1ccc2c(c1)OCCO2`, the outcome is reported as “inactive”.
In the case of `O=C(Cc1ccccc1)OCCc1ccccc1`, the outcome is reported as “inactive”.
For `OCCN(CCO)CCO`, the outcome was “inactive”.
In the case of `OC[C@@H](O)[C@H]1O[C@@H]2O[C@H](C(Cl)(Cl)Cl)O[C@@H]2[C@H]1O`, the outcome is reported as “inactive”.
For `Oc1c(Cl)cc(Cl)cc1Cl`, the outcome was “inactive”.
In the case of `C[N+](C)(C)Cc1ccccc1`, the outcome is reported as “inactive”.
For `OC(Cc1ccccc1Cl)(Cn1[nH]cnc1=S)C1(Cl)CC1` (stereo not drawn), the outcome was “inactive”.
For `CCCCS(=O)(=O)Cl`, the outcome was “inactive”.
With `CC1(C)[C@H](/C=C2\CCSC2=O)[C@@H]1C(=O)OCc1coc(Cc2ccccc2)c1` the AC50 was 17.9 µM (active).
With `C=CC(F)(C(F)(F)F)C(F)(F)C(F)(F)F` (stereo not drawn) the outcome was “inactive”.
For `O=C(CBr)c1ccc(O)cc1`, the outcome was “inactive”.
With `C#CCOC(=O)/C=C(C)/C=C/CC(C)CCCC(C)C` (stereo not drawn) the AC50 was 96.1 µM (active).
In the case of `CC(C)(C1CCC(O)CC1)C1CCC(O)CC1` (stereo not drawn), the outcome is reported as “inactive”.

Reference: PubChem BioAssay (EPA / NIEHS)
